MRP reversal – MRP-mediated drug resistance reversal | H69AR cells + 2 uM doxorubicin, CellTiter-Glo, 72 h | differential viability (reversal), % at 10 µM | 85,000 compounds, 0.04% hits;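 active = viability drop by adding the cancer drug above about 55%, with treated viability meeting a 40% cutoff, limit read from the data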;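 also: viability without doxorubicin minus viability with 2 µM doxorubicin for each compound; larger differential means the compound sensitizes cells more to doxorubicin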
MRP-1 activ – MRP-1 activation; 140,000 compounds, 0.61% hits; viability increase, % at 10 µM; H69AR cells + doxorubicin, viability rescue, CellTiter-Glo;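 active = viability gain under doxorubicin at or above a set limit, the compound median plus 3 SD, cut at about 4.7% in these data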;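 also: MRP-1 overexpressing cells given doxorubicin 25 µM after compound pretreatment; 18-22 h compound pretreatment then 72 h with doxorubicin before readout; 0% = doxorubicin-only wells and 100% = vehicle-treated cells without doxorubicin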
sEH act – soluble epoxide hydrolase (human) activation. P34913. purified human sEH enzymatic activity, activator screen. activation, % at 2 µM. 91,000 compounds, 0.04% hits; in the data active = activation above about 37%
sEH inhibitor – blocks human soluble epoxide hydrolase activity; P34913; recombinant human sEH enzymatic activity assay; inhibition, % at 2 µM; 91,000 compounds, 0.34% hits; in the data active = inhibition above about 80%
An asterisk follows results filed as active. Only some compounds are listed: those with a hit (about 0.76% of all), similar ones and a draw of the others.

For CCN1CCN(C(=O)C2CCN(C(=O)c3cc4sccc4n3CC)CC2)CC1 the results were MRP reversal -2, MRP-1 activ 0, sEH act 14 and sEH inhibitor -15.
Screening CC(/C=C1\SC(=S)N(NC(=O)c2ccc(O)cc2)C1=O)=C\c1ccccc1 returned MRP-1 activ 7.9*.
Screening O=C(c1cccs1)N1CCN(Cc2ccccc2[N+](=O)[O-])CC1 returned MRP-1 activ -1.
For O=C(N[C@@H](Cc1ccccc1)C(=O)NC1CCCCC1)c1ccco1 the results were MRP-1 activ -2, sEH act -50 and sEH inhibitor 49.
`CC(/C=C/c1ccc2c(c1)OCO2)=N/NC(=O)c1ccc(C)nc1` gave MRP-1 activ -2.
For CC(=O)N1CCN(c2ccc(NC(=O)COc3ccc(Cl)cc3Cl)cc2)CC1 the results were MRP reversal -11, MRP-1 activ -4, sEH act -90 and sEH inhibitor 90*.
Screening Cc1cc(/C=C(\C#N)C(=O)OCC(=O)NC(=O)NC(C)(C)C)c(C)n1CCC(C)C returned MRP reversal 57*, MRP-1 activ -3, sEH act 11 and sEH inhibitor -13.
Screening Cc1cccc(NS(=O)(=O)c2cc(C(=O)OC(C)C(=O)NCc3ccc4c(c3)OCO4)ccc2C)c1 (stereo unspecified) returned MRP-1 activ 4.8*.
`Cn1c(C(=O)NCc2ccccc2)cc2oc3ccccc3c21` gave MRP reversal 13, MRP-1 activ 5.2*, sEH act 1 and sEH inhibitor 3.
COCc1cc(C)nc(OCC(=O)N/N=C/c2ccc(-c3cccc([N+](=O)[O-])c3)o2)c1C#N was read as MRP-1 activ -1, sEH act 7 and sEH inhibitor -6.
`Cc1cc(C)n2c(Br)c(CSc3nc4ccccc4s3)nc2n1` gave MRP-1 activ -1.
C/C(=N/OC(=O)c1c(F)cccc1F)c1nccs1 was read as MRP-1 activ -1, sEH act 39* and sEH inhibitor -40.
`Cc1ccc(N2C(N)=C(C#N)C(c3cccnc3)C3=C2CCCC3=O)cc1` (stereo unspecified) gave MRP reversal -2, MRP-1 activ -4, sEH act 2 and sEH inhibitor -4.
CCc1c(C)sc(NC(=O)c2cc(CC(C)C)on2)c1C#N was read as MRP reversal -20, MRP-1 activ 8.0*, sEH act -7 and sEH inhibitor 6.
`Cc1ccc(NC(=S)NNC(=O)CSc2nc3ccccc3c(=O)n2-c2ccc(C)cc2)cc1` gave MRP-1 activ -1.
Screening O=C(O)c1ccccc1-c1ccccc1C(=O)NCCCO returned MRP reversal -16, MRP-1 activ -1, sEH act 37* and sEH inhibitor -33.
CCOc1cccc(-c2csc(C3COc4ccccc4O3)n2)c1 (stereo unspecified) was read as MRP-1 activ 0.
For O=C(COC(=O)CNS(=O)(=O)c1cccc(Br)c1)Nc1ccccc1Sc1ccccc1 the results were MRP-1 activ 0.
For Cc1noc(/C=C/N(C)C)c1S(=O)(=O)N1CCCC(C(=O)NC2CCCCC2)C1 (stereo unspecified) the results were MRP reversal -14, MRP-1 activ 9.3*, sEH act -52 and sEH inhibitor 51.
`Cc1nn(Cc2ccc(Cl)cc2Cl)c(C)c1NC(=O)c1ccc(COc2cc(Cl)ccc2Cl)o1` gave MRP-1 activ 5.6*, sEH act -20 and sEH inhibitor 24.
O=C(c1ccccn1)N1N=C2/C(=C/c3ccccc3)CCCC2C1c1ccccc1 (stereo unspecified) was read as MRP-1 activ -2.
`O=C(COc1c(F)c(F)c(C(F)(F)F)c(F)c1F)Nc1ccc(N2CCOCC2)c(Cl)c1` gave MRP reversal -1, MRP-1 activ -3, sEH act -83 and sEH inhibitor 83*.
For CC(=O)N1CCN(c2ccccc2NC(=O)COc2ccc(Cl)cc2Cl)CC1 the results were MRP reversal -16, MRP-1 activ -6, sEH act -16 and sEH inhibitor 20.
CCN(C(=O)c1cc2cc3ccc(C)cc3nc2o1)c1ccc(OC)cc1 was read as MRP reversal -1, MRP-1 activ 6.6*, sEH act 16 and sEH inhibitor -12.
Screening O=C(NCCC1=CCCCC1)c1ccc2c(c1)N(Cc1ccccc1)C(=O)CS2 returned MRP reversal 2, MRP-1 activ -4, sEH act -82 and sEH inhibitor 82*.
For CC(/C=C1\SC(=S)N(CCCC(=O)Nc2ccc(C(=O)O)cc2)C1=O)=C\c1ccccc1 the results were MRP-1 activ 13*.
Screening Cc1cccc(C(=O)NCCN2CCOCC2)c1[N+](=O)[O-] returned MRP-1 activ -1.
CN1/C(=C\C(=O)COC(=O)Cn2nnc(-c3ccccc3)n2)C(C)(C)c2ccccc21 was read as MRP reversal 14, MRP-1 activ -2, sEH act -4 and sEH inhibitor 4.
`Cc1oc2c(O)c(O)ccc2c(=O)c1-c1cnn(-c2ccccc2)c1` gave MRP-1 activ 4.9*, sEH act -5 and sEH inhibitor 5.
